{"source": "PubChem BioAssay (Tox21)", "note": "Where “and” joins values, the source holds several entries; their conditions need not be identical. Equal entries are not always repeated. Records with an inconclusive call do not appear. Entries that show only a call come without a potency. A number with no mark means an inactive call. Calls of active or inactive are those of the source. Calls come from the whole dose curve; as a rule, active = well fitted cell-killing curve with a large enough effect in the repeat runs; inconclusive = weak or mixed curves, or effect the other way; inactive = flat fitted curve, though single readings scatter. Potency is the fitted concentration of half-maximal effect.", "data": [{"test": "qHTS RealTime-Glo MT Cell Viability Assay in HEK293 cells - 24 hour (AID 1224886); note: nearly all actives have a fitted effect of over 50% in size; for activity change, negative = cytotoxicity: top concentration of the series differs between compounds", "conditions": "RealTime-Glo luminescence; series mostly up to 76.8 µM", "source_text": "National Center for Advancing Translational Sciences [NCATS]\nNIH Chemical Genomics Center [NCGC]\nU.S. Environmental Protection Agency [EPA]\nNational Institutes of Environmental Health Sciences [NIEHS]\nNational Toxicology Program [NTP]\nU.S. Food and Drug Administration [FDA]\nMeasure of cell viability is critical in the cell-base assay. Analysis of cell viability is necessary for the characterization of cell responses to cytotoxic drugs and environmental stress. A RealTime-Glo MT Cell Viability Assay to monitor cell viability in real time of continues cell culture during 40 hours of compound treatment was used to screen Tox21 10K library compounds in Hek293 cells. The RealTime-Glo MT Cell Viability Assay is a nonlytic, homogeneous, bioluminescent method to measure cell viability in real time using a simple, plate-based method. The assay involves adding NanoLuc luciferase and a cell-permeant prosubstrate to cells in culture. Viable cells reduce the proprietary prosubstrate to generate a substrate for NanoLuc luciferase. This substrate diffuses from cells into the surrounding culture medium, where it is rapidly used by the NanoLuc Enzyme to produce a luminescent signal. The signal correlates with the number of viable cells, making the assay well suited for cytotoxicity studies.\nTox21 Assay Protocol Summary:\nThe mixture of Hek293 cell suspension and reagents were dispensed at 600cells/6 ul/well in 1536-well tissue culture treated black solid bottom plates using a Multidrop dispenser. After the assay plates were incubated at a 37 C/5% CO2 incubator for 5 hours, 23 nL of compounds dissolved in DMSO, positive and negative controls was transferred to the assay plate by a pintool work station. The plates were incubated at 37 C for 40 hours. The luminescence intensity were measured at 0h, 8h, 16h, 24h, 32h and 40h time points using ViewLux plate reader during compound treatment.", "values": [{"molecule": "CC(=O)[O][Al]", "Potency": "inactive"}, {"molecule": "COc1ccc(S(=O)(=O)N2C(=O)[C@@](c3ccccc3OC)(N3C[C@H](O)C[C@H]3C(=O)N(C)C)c3cc(Cl)ccc32)c(OC)c1", "Potency": "49 µM (active)"}, {"molecule": "COc1ccc(-c2nc3ccc(C4=NNC(=O)CC4C)cc3[nH]2)cc1", "note": "(stereo not given)", "Potency": "9.52 µM (active)"}, {"molecule": "CCn1cc(C(=O)O)c(=O)c2cnc(N3CCNCC3)nc21", "Potency": "inactive"}, {"molecule": "O=C(NCCO[N+](=O)[O-])c1cccnc1", "Potency": "inactive"}, {"molecule": "COc1ccnc(CS(=O)c2nc3ccc(OC(F)F)cc3[nH]2)c1OC", "note": "(stereo not given)", "Potency": "inactive"}, {"molecule": "CCCCCCCN", "Potency": "inactive"}, {"molecule": "NC(N)=NCCC[C@H](N)C(=O)O", "activity change, negative = cytotoxicity": "4.77% [at 6.97 µM]"}, {"molecule": "OCCNCc1ccccc1", "Potency": "inactive"}, {"molecule": "CCCCCCCCCOS(=O)(=O)O", "Potency": "inactive"}, {"molecule": "C=C1C(=C/C=C2\\CCC[C@]3(C)[C@@H]([C@H](C)/C=C/[C@@H](O)C4CC4)CC[C@@H]23)C[C@@H](O)C[C@@H]1O", "Potency": "19 µM (active)"}, {"molecule": "OC(C#CCN1CCCC1)(c1ccccc1)c1ccccc1", "Potency": "inactive"}, {"molecule": "CCCCCCCC/C=C\\CCCCCCCC(=O)OCC", "Potency": "inactive"}, {"molecule": "COc1ccc(C)cc1[N+](=O)[O-]", "Potency": "inactive"}, {"molecule": "C=C(C)C(=O)OCCOCC", "Potency": "inactive"}, {"molecule": "C=CC(=O)OCCOCCOCCOCCOC(=O)C=C", "Potency": "34.8 µM (active) and 30.6 µM (active)"}, {"molecule": "CCCCOC(=O)CCCCCCCC(=O)OCCCC", "Potency": "inactive"}, {"molecule": "CCO[C@H](Cc1ccc(OCCc2ccc(OS(C)(=O)=O)cc2)cc1)C(=O)O", "Potency": "inactive"}, {"molecule": "O=C1OC(CN2CCOCC2)CN1/N=C/c1ccc([N+](=O)[O-])o1", "note": "(stereo not given)", "Potency": "inactive"}, {"molecule": "CCOC(=O)NCCOc1ccc(Oc2ccccc2)cc1", "Potency": "21.9 µM (active)"}, {"molecule": "Nc1ccccc1S(=O)(=O)c1ccccc1", "Potency": "inactive"}, {"molecule": "CC1=CC[C@H](C(C)C)C=C1", "Potency": "inactive"}, {"molecule": "Cc1c(N)cccc1[N+](=O)[O-]", "Potency": "inactive"}, {"molecule": "Nc1cc(C(=O)O)c(O)c(S(=O)(=O)O)c1", "Potency": "inactive"}, {"molecule": "CN(C)c1ccc(/C=C/c2ccc([N+](=O)[O-])cc2)cc1", "activity change, negative = cytotoxicity": "-4.06% [at 6.97 µM]"}, {"molecule": "O=P(O)(OCc1ccccc1)OCc1ccccc1", "Potency": "inactive"}, {"molecule": "Cc1cccc(Nc2ccccc2)c1", "Potency": "inactive"}, {"molecule": "COC(=O)c1ccc(I)cc1S(=O)(=O)NC(=O)Nc1nc(C)nc(OC)n1", "Potency": "inactive"}, {"molecule": "NCC(=O)CCC(=O)O", "Potency": "inactive"}, {"molecule": "CCOCC(O)COc1ccc(NC(=O)CC[S+](C)C)cc1", "note": "(stereo not given)", "Potency": "inactive"}, {"molecule": "CC(C)(C)OCC1CO1", "note": "(stereo not given)", "Potency": "inactive"}, {"molecule": "O=CC1CC=CCC1", "note": "(stereo not given)", "Potency": "inactive"}, {"molecule": "CCOC(=O)C1=C[C@]2(CC)CCCN3CCc4c(n1c1ccccc41)[C@@H]32", "Potency": "inactive"}, {"molecule": "CCO[Si](CCCCl)(OCC)OCC", "Potency": "inactive"}, {"molecule": "CCCCCCOC(=O)NC(=N)c1ccc(NCc2nc3cc(C(=O)N(CCC(=O)OCC)c4ccccn4)ccc3n2C)cc1", "Potency": "9.52 µM (active)"}, {"molecule": "CCc1c(C(=O)NN2CCCCC2)nn(-c2ccc(Cl)cc2Cl)c1-c1ccc(Br)cc1", "Potency": "inactive"}, {"molecule": "CCCCC(=O)OCC(=O)[C@H]1[C@H](C)C[C@H]2[C@@H]3C[C@H](F)C4=CC(=O)C=C[C@]4(C)[C@@]3(F)[C@@H](O)C[C@@]21C", "Potency": "inactive"}, {"molecule": "CCN(CC)c1ccc2c(-c3ccccc3C(=O)O)c3ccc(=[N+](CC)CC)cc-3oc2c1", "Potency": "24.5 µM (active)"}, {"molecule": "COc1cc(Cl)c(OC)cc1N", "Potency": "inactive"}, {"molecule": "CC(C)Nc1ccc(NC(C)C)c2c1C(=O)c1ccccc1C2=O", "Potency": "inactive"}]}]}
